Reference: PubChem BioAssay AID1851 (National Center for Advancing Translational Sciences (NCATS), 2009)
“And” between values parts separate entries of the source, which are not always exact repeats. Identical values can stand only once. Out of some 16,000 compounds screened, about 5,700 (36%) were called active. Roughly 24% stayed inconclusive and do not appear here. The call rests on the fitted dose curve; in most records, active means well fitted curve in the direction sought with a large enough effect; inconclusive means small, poorly fitted or top-dose-only effect, or effect the other way; inactive means no such curve, though single readings can be large or run the other way. Some of the results follow. More than one record can exist for a structure, and the calls need not agree. Square brackets hold non-standard residues; d marks the D form. Peptide text beside a SMILES is read from it. Ac5c = NC1(C(=O)O)CCCC1

molecular target: Cytochrome P450 1A2 (Homo sapiens) (UniProt P05177); test: Cytochrome panel assay with activity outcomes; conditions: recombinant CYP, pro-luciferin dealkylation, luminescence, p450-cyp1a2; series mostly up to 57.1 µM; activity, negative = inhibition: at the top concentration
On the % scale 0 is the no-effect control and ±100 the full control effect.

Sequence of Cytochrome P450 1A2 (Homo sapiens) (P05177 whole entry, looked up): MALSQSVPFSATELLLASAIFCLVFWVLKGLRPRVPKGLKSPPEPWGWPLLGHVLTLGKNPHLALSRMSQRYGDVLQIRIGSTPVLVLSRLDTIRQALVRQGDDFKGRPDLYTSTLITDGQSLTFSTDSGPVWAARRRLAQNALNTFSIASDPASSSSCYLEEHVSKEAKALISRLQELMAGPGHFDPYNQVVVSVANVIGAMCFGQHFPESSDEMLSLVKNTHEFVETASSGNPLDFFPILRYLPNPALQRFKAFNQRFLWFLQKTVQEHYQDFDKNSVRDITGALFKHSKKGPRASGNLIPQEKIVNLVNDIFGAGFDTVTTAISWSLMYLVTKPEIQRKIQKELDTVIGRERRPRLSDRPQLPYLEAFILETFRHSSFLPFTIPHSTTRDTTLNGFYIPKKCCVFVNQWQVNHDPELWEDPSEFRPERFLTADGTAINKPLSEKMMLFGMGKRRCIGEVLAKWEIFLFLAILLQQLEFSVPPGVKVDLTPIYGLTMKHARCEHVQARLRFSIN

| Compound | activity, negative = inhibition | AC50 |
| --- | --- | --- |
| CCn1c(-c2ccccc2Cl)nn(CC(=O)Nc2ccccc2OC)c1=S | -20.3% (inactive) |  |
| CN(C)CCn1c(=O)n(Cc2ccco2)c(=O)c2c3c(sc21)CCCCC3 |  | 2.24 µM (active) |
| CN(C)c1ncc2nc(CCc3ccccc3)c(=O)n(CCc3ccccc3)c2n1 |  | 6.31 µM (active) |
| Brc1ccc(/C=C/C=N/Nc2nc3ccccc3s2)cc1 |  | 2.24 µM (active) |
| C[C@@H](C(=O)O)c1ccc(C[C@@H]2CCCC2=O)cc1 | -6.14% (inactive) |  |
| CCOc1ccc2nc3cc(N=Nc4ccc(N)nc4N)ccc3c(N)c2c1 |  | 0.794 µM (active) |
| Cc1cc2c(nc1C)CCCN2C[C@@H](O)CN1CCN(C)CC1 | -2.48% [at 11.4 µM] (inactive) |  |
| O=C(N/C(=C/c1ccc(Br)cc1)c1nc2ccccc2[nH]1)c1ccco1 |  | 7.08 µM (active) |
| Cc1cc(C)n(-c2nc(Nc3ccccc3C)nc(-n3nc(C)cc3C)n2)n1 | -29.6% (inactive) |  |
| O=c1[nH][nH]cc1C=Nc1ccccc1O |  | 10 µM (active) |
| Cn1cccc1C(=O)N1CCC2(CCN(Cc3ccccc3)CC2)CC1 | 10.3% (inactive) |  |
| CN(C(=O)c1c(O)c2ccccc2n(C)c1=O)c1ccccc1 | -1.04% (inactive) |  |
| O=C1C2C3c4ccccc4C(c4ccccc43)C2C(=O)N1c1nc(-c2ccccc2)cs1 (stereo unspecified) | -8.29% (inactive) |  |
| NNC(=O)CNc1cccc(Br)c1 |  | 0.501 µM (active) |
| O=C(NC(=S)Nc1cccc(Cl)c1N1CCCCC1)c1cccs1 |  | 10 µM (active) |
| Cc1ccc(NC(=O)N/C=C/c2ccc(Cl)cc2)cc1 | -22.5% (inactive) |  |
| Cc1ccc(NC(=O)N/C=C/c2ccco2)cc1C |  | 7.08 µM (active) |
| O=C(O)[C@@H]1[C@@H](C(=O)NCc2ccncc2)[C@@H]2C=C[C@@H]1O2 |  | 5.01 µM (active) |
| NCC(=O)NC1(C(=O)O)CCCC1 (H-Gly-[Ac5c]-OH) | -5.18% [at 11.4 µM] (inactive) |  |
| Cc1ccccc1OCC(=O)N/N=C1\CCOc2c(C)cccc21 | -14% (inactive) |  |
| Cc1ccc(S(=O)(=O)N[C@H]2COC(=O)[C@@H](Cc3ccccc3)NC(=O)[C@@H](C)COC(=O)C/C=C\[C@@H]2C)cc1 | -7.75% [at 11.4 µM] (inactive) and -3.67% [at 11.4 µM] (inactive) |  |
| CC(C)(O)C#Cc1ccc(C(=O)NCc2cccs2)s1 |  | 15.8 µM (active) |
| O=C1CCCC=C1[C@H](CCc1ccccc1)OC(=O)c1ccc(Br)cc1 | -1.62% [at 11.4 µM] (inactive) |  |
| CS(=O)(=O)Nc1cccc(-c2cncnc2Nc2ccccc2)c1 |  | 5.01 µM (active) |

| Compound | activity, negative = inhibition | AC50 |
| --- | --- | --- |
| Cc1c(-c2ccc(O)cc2)nn(-c2ccc(O)cc2)c1-c1ccc(OCCN2CCCCC2)cc1 |  | 12.6 µM (active) |
| CCn1ccc(C(=O)NC2=C(C#N)CCC2)n1 |  | 6.31 µM (active) |
| O=C(CSc1ncccn1)Nc1ccc(S(=O)(=O)N2CCCCC2)cc1 | -4.34% (inactive) |  |
| COc1ccc(-n2c(=O)c(-c3cccs3)nc3cnc(OC)nc32)cc1 |  | 5.01 µM (active) |
| CCc1ccc(-c2cc(C(F)(F)F)n3nc(C(=O)Nc4cnn(Cc5ccccc5C)c4)cc3n2)s1 | -8.63% (inactive) |  |
| CN(C)c1nc(-c2ccoc2)nc2ccccc12 |  | 0.501 µM (active) |
| O=c1cnc2cnc(N3CCNCC3)nc2n1Cc1ccc(F)cc1 |  | 15.8 µM (active) |
| COc1ccc(COc2ccsc2C(=O)Nc2ccc(Cl)c(Cl)c2)cc1 |  | 3.16 µM (active) |
| CN[C@]1(C)[C@@H]2CC[C@@H](C2)C1(C)C | -2.74% (inactive) |  |
| COCCn1c(=O)c(-c2ccc(F)cc2)nc2cnc(N3CCOCC3)nc21 |  | 5.01 µM (active) |
| Cc1cccc(C(=O)NNC(=O)C2CCCO2)c1 (stereo unspecified) | -3.1% (inactive) |  |
| CC(C)(C)N1C(=O)[C@H]2[C@H]3[C@H](O)[C@H](O)C/C(=N/OC[C@@H](O)COCc4ccco4)[C@@H]3CC[C@@H]2C1=O | 4.56% [at 11.4 µM] (inactive) |  |
| c1ccc(C(c2ccccc2)N2CC[C@@]3(CCCNC3)C2)cc1 | -27.3% (inactive) |  |
| COc1ccccc1CN1CC2(CCN(C(=O)c3cnccn3)CC2)C1 | 13.8% (inactive) |  |
| COc1ccc(C(=O)N2CC3(CC(c4ccc(Cl)cc4)=NO3)C[C@H]2C(=O)NCC(N)=O)cc1 (stereo partly specified) | -12.9% (inactive) |  |
| O=C(Nc1cccc(F)c1)N1CC2(CCN(C(=O)c3csnn3)CC2)C1 | -1.09% (inactive) |  |
| CC1=C(\C=C/C(C)=C/C=C\C(C)=C\C(=O)O)C(C)(C)CCC1 |  | inactive and 20 µM (active) |
| Cc1ccccc1-n1nc2c(c1NC(=O)c1ccc(S(=O)(=O)N(C)C)cc1)CSC2 | -8.24% (inactive) |  |
| CC(=O)N1CCC(=O)N(C(C)C)c2ccccc21 | -11.8% (inactive) |  |
| N#CCSc1nc(N)c(C#N)c(C2CCCCC2)c1C#N |  | 10 µM (active) |
| Cc1nn(Cc2ccc(Cl)cc2)c(C)c1NC(=O)CSc1nc2c(c(C(F)(F)F)n1)CCc1ccccc1-2 | -27.6% (inactive) |  |
| Cc1cccc(NC(=O)c2ccc([N+](=O)[O-])o2)n1 |  | 5.01 µM (active) |
| Cc1ccc(S(=O)(=O)Nc2ccccc2C=O)cc1 | -16% [at 11.4 µM] (inactive) |  |
| COc1cc(/C=C(/C#N)c2nc3ccccc3[nH]2)ccc1OCC(=O)Nc1ccccc1C | 2.56% (inactive) |  |

| Compound | activity, negative = inhibition | AC50 |
| --- | --- | --- |
| O=C(CN1C(=O)C2C3C=CC(C3)C2C1=O)Nc1ccc(C(=O)O)cc1 (stereo unspecified) | -3.43% (inactive) |  |
| O=C(O)c1ccc(C(=O)c2ccccc2C(=O)O)cc1C(=O)O | 2.76% [at 11.4 µM] (inactive) |  |
| O=C(N/N=C/c1ccc([N+](=O)[O-])s1)c1ccccc1Br |  | 15.8 µM (active) |
| CC(=O)OC[C@@H]1O[C@@H](O/N=C2/C[C@@H](O)[C@@H](O)[C@@H]3[C@@H]4C(=O)N(C[C@@H]5CCCO5)C(=O)[C@H]4CC[C@H]23)[C@H](OC(C)=O)[C@H](OC(C)=O)[C@@H]1OC(C)=O | -5.84% [at 11.4 µM] (inactive) |  |
| O=C(c1ccco1)N1CCC2(CC1)CN(c1ccccn1)C2 | -2.55% (inactive) |  |
| COc1ccc2[nH]cc(C=O)c2c1 |  | 7.08 µM (active) |
| COc1ccc(-c2cnnc(CCCn3ccnc3-c3ccccc3)n2)cc1 | -12.1% [at 11.4 µM] (inactive) |  |
| CNc1nc(-c2ccccc2Cl)nc2ccccc12 |  | 0.126 µM (active) |
| Cn1c(=O)c2cc(S(=O)(=O)NCCC(=O)NCc3ccccc3Cl)ccc2n(C)c1=O | -16.4% (inactive) |  |
| CCCC(=O)NNC(=O)CCC(=O)NCc1ccccc1 | 4.31% (inactive) |  |
| CNc1csc(C)c(C)c1=O |  | 10 µM (active) |
| C=CCNC(=O)c1cccn1-c1ccsc1C(=O)OC | -26.4% (inactive) |  |
| COc1cc(C2SCCCCCCCCCCSC(c3ccc(O)c(OC)c3)SCCCCCCCCCCS2)ccc1O (stereo unspecified) | -6.91% [at 2.29 µM] (inactive) |  |
| CC(Cc1ccccc1)NC(=O)CSc1nc2nc3c(cc2c(=O)n1-c1ccccc1)COC(C)(C)C3 (stereo unspecified) | -3.43% (inactive) |  |
| CCNC(=S)NNC(=O)c1cc(C2CC2)nc2ccccc12 |  | 8.91 µM (active) |
| C[C@H](N)C(=O)OC(C)(C)Cc1ccc(Cl)cc1 |  | 0.631 µM (active) |
| COc1ccc(CSc2nnnn2C)cc1[N+](=O)[O-] |  | 14.1 µM (active) |
| COc1cc(/C=N/Nc2snc(SC)c2C#N)cc(OC)c1OC |  | 4.47 µM (active) |
| CCOC(=O)C1=C(N)n2c(s/c(=C\c3ccco3)c2=O)=C(C(=O)OCC)C1c1ccco1 (stereo unspecified) | -56% (inactive) |  |
| CCNc1ncc2nc(CCc3ccccc3)c(=O)n(CCOC)c2n1 |  | 2 µM (active) |
| COc1ccccc1CNc1ncnc2ccc(-c3cccc(C#N)c3)cc12 |  | 0.251 µM (active) |
| O=C(Nc1nnc(COc2ccc(Cl)cc2)s1)c1ccc([N+](=O)[O-])cc1 | 8.11% (inactive) |  |
| COC(=O)c1sccc1NC(=O)CN(C)NS(=O)(=O)c1ccc(F)cc1 |  | 11.2 µM (active) |
| CC(C)(C)n1nnnc1C(c1cccnc1)N(Cc1ccccc1)Cc1ccco1 (stereo unspecified) | -11.9% (inactive) |  |

| Compound | activity, negative = inhibition | AC50 |
| --- | --- | --- |
| CC(=O)/C(=N\N=C(N)N)c1ccccc1 | -17.2% [at 2.29 µM] (inactive) |  |
| CCOc1cc(CNCCCN2CCOCC2)cc(Br)c1OCC(=O)Nc1cccc(C(F)(F)F)c1 | -15.4% (inactive) |  |
| Cc1cc(C(=O)N/N=C/c2cccc([N+](=O)[O-])c2)c(C)o1 |  | 1.41 µM (active) |
| CCNc1ncc2nc(-c3cn(C)c4ccccc34)c(=O)n(C)c2n1 |  | 0.1 µM (active) |
| Cc1ccc(SCc2[nH]nc3c2C(C(C)C)C(C#N)=C(N)O3)cc1 (stereo unspecified) |  | 12.6 µM (active) |
| COc1ccc(CN2CN=C(Nc3nc4ccccc4s3)NC2)cc1 |  | 12.6 µM (active) |
| Clc1ccc(-c2nnc(-c3ccccc3)c(N3CCSCC3)n2)cc1 |  | 1.12 µM (active) |
| O=C(O)c1c2ccccc2cc2ccccc12 |  | 0.2 µM (active) |
| O=C(O)CSc1nnc2c3ccccc3c3ccccc3c2n1 |  | 0.0794 µM (active) |
| N[C@@H](C(=O)O)c1cc(O)ccc1Cl |  | 15.8 µM (active) |
| O=C(NCCN1CCCC1)C1(S(=O)(=O)c2ccc(Cl)cc2)CC1 | -19.8% (inactive) |  |
| COC(=O)c1ccccc1NC(=O)c1ccc(Cn2cc(Cl)cn2)o1 |  | 1.58 µM (active) |
| CCOc1ccc(N(CC(=O)NCc2ccc(OC)cc2)S(=O)(=O)c2c(C)noc2C)cc1 | -6.85% (inactive) |  |
| Nc1nc(Sc2ccc([N+](=O)[O-])c3nonc23)c2[nH]cnc2n1 | -26.1% [at 2.29 µM] (inactive) |  |
| COC(=O)c1ccc(Oc2cc(C)nc(-n3nc(C)cc3C)n2)cc1 |  | 8.91 µM (active) |
| COc1cc2c(c(O)c1OC)C(=O)C(OC)CCC2 (stereo unspecified) |  | 12.6 µM (active) |
| Nc1nc(N)c(CCCCc2ccccc2)c(N)n1 | -0.16% [at 2.29 µM] (inactive) |  |
| CCN(CC)CCOC(=O)c1cc(Cl)c(N)cc1OC |  | 12.6 µM (active) |
| O=C(N/C(=C\c1cccnc1)C(=O)N1CCOCC1)c1cccc(Br)c1 | -21.1% (inactive) |  |
| CN(C)CCCCN1CCc2c(n(C)c3ccccc23)C1=O | -14.1% [at 2.29 µM] (inactive) |  |
| CO[C@H]1COC(=O)[C@H]2CCCN2C(=O)C/C=C\[C@@H](C)[C@H](OC)COC(=O)[C@@H](OCc2ccccc2)/C=C\[C@@H]1C | -3.46% [at 11.4 µM] (inactive) |  |
| CC(C)(C)N1C(=O)[C@@H]2[C@H]3C(=CC[C@H]2C1=O)C(=O)[C@H]1O[C@H]1[C@H]3O | -0.944% [at 11.4 µM] (inactive) |  |
| CCCCCCCCN1C(=O)N(C)C(N(O)C(=O)NC)C1(C)C (stereo unspecified) | 15.6% (inactive) |  |
| Oc1cccc(-c2nc3c4c(ncn3n2)-c2ccccc2CC42CCCC2)c1 |  | 10 µM (active) |
